This note sets out measurements from PubChem BioAssay (NCATS).

Holding throughout (experiment): qHTS profiling for inhibitors of Plasmodium falciparum proliferation (AID 504749); also: nearly all actives have a fitted effect of over 60% in size
Conditions in all cases: P. falciparum in erythrocytes, SYBR Green DNA, 72 h; series mostly up to 28.7 µM

For one experiment, the system named is DFO2036. The procedure, abridged: (§1)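 Each compound contacts P. falciparum-infected red blood cells for 72 h at 37 C; lysis buffer (Tris, EDTA, saponin, Triton X, SYBR Green I) is added and fluorescence measured next morning; values normalized to controls.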
The test system of another experiment is DIV14. The procedure, abridged: as §1
In a further experiment the test system is DIV30. The procedure, abridged: as §1
The next experiment deals with Dd2. The procedure, abridged: as §1
Another experiment concerns ECU. The procedure, abridged: as §1
For the next experiment, the system named is FAB9. The procedure, abridged: as §1
For another experiment, the system named is HB3. The procedure, abridged: as §1
A further experiment relates to ICS. The procedure, abridged:
as §1

Another experiment concerns JCK. The procedure, abridged: as §1
In a further experiment the test system is N140. The procedure, abridged:
as §1

The next experiment deals with P93_24. The procedure, abridged:
as §1

In a further experiment the test system is P94_40. The procedure, abridged: as §1
For another experiment, the system named is PAD. The procedure, abridged: as §1
In a further experiment the test system is PC15. The procedure, abridged: as §1
The next experiment concerns PC26. The procedure, abridged: as §1
For the next experiment, the system named is PC49. The procedure, abridged:
as §1

The next experiment relates to SC27B. The procedure, abridged:
as §1

The next experiment deals with TAB109. The procedure, abridged:
as §1

The test system of the next experiment is DIV17. The procedure, abridged:
as §1

The test system of a further experiment is GB4. The procedure, abridged:
as §1

Molecules are shown by their SMILES. Inconclusive results are not listed. Calls of active or inactive are those of the source. Calls follow the shape of the dose curve; as a rule, active = well fitted inhibition curve with a large enough effect; inconclusive = small, poorly fitted or top-dose-only effect; inactive = flat fitted curve, though single readings scatter.
Potency is read from the fitted curve at half-maximal effect.

Take `O=C(O)CN(CCN(CC(=O)O)CC(=O)O)CCN(CC(=O)O)CC(=O)O`: the Potency result in the experiment on DFO2036, with DIV14, with DIV30, in the experiment with Dd2, in the experiment on ECU and in the experiment with FAB9 was “inactive” each time. Moreover, the Potency entry in the experiment with HB3, with ICS, with JCK, in the experiment on N140, in the experiment with P93_24 and in the experiment on P94_40 was “inactive” throughout. Also, the Potency entry in the experiment on PAD, with PC15, with PC26, in the experiment with PC49, with SC27B and in the experiment with TAB109 was “inactive” in each case.

`Cc1ccc(=O)n(-c2ccccc2)c1`: the Potency entry in the experiment on DFO2036, in the experiment with DIV14, with DIV17, in the experiment on DIV30, in the experiment on Dd2 and in the experiment with ECU was “inactive” in each case. Besides, the Potency result with FAB9, with GB4, with HB3, with ICS, in the experiment on JCK and in the experiment with N140 was “inactive” in each case. Besides, the Potency entry with P93_24, in the experiment with P94_40, in the experiment on PC15, with PC26, with PC49 and in the experiment with SC27B was “inactive” each time. The Potency entry in the experiment with TAB109 is “inactive”.

For `O=C(O)CN(CCOCCOCCN(CC(=O)O)CC(=O)O)CC(=O)O`, the Potency entry in the experiment with DFO2036, in the experiment with DIV14, in the experiment with DIV17, in the experiment on DIV30, in the experiment on Dd2 and in the experiment with ECU was “inactive” each time. Also, the Potency result in the experiment with FAB9, in the experiment on GB4, in the experiment on HB3, in the experiment on ICS, with JCK and with N140 was “inactive” throughout. In addition, the Potency result in the experiment on P93_24, in the experiment with P94_40, with PAD, with PC15, with PC26 and with PC49 was “inactive” in each case. In addition, the Potency result in the experiment with SC27B and with TAB109 was “inactive” in each case.

Take `CN(C)CC[C@@H](c1ccc(Br)cc1)c1ccccn1`: the Potency entry in the experiment with DFO2036, in the experiment with ECU, with FAB9, in the experiment on HB3, in the experiment on PAD and in the experiment with SC27B was “inactive” throughout. The Potency in the experiment with DIV14 is 3.79 µM (active); in the experiment with DIV17 it was 7.57 µM (active); with Dd2, 2.51 µM (active).

`OCCN1CCN(CCCN2c3ccccc3C=Cc3ccccc32)CC1`: the Potency in the experiment on DFO2036 was 11.2 µM (active); in the experiment on DIV14, 1.2 µM (active); in the experiment on DIV17 it was 1.69 µM (active); in the experiment with DIV30 it was 6.75 µM (active); in the experiment with Dd2, 4.47 µM (active); in the experiment on ECU, 2.82 µM (active). For the same molecule, the Potency in the experiment with GB4 was 6.75 µM (active); with HB3, 8.91 µM (active); with ICS it was 4.47 µM (active); in the experiment with N140, 3.55 µM (active); in the experiment with P93_24 it was 7.94 µM (active); in the experiment with P94_40 it was 5.01 µM (active). Also, the Potency in the experiment on PAD is 3.55 µM (active); in the experiment on PC15, 2.24 µM (active); with PC26, 4.78 µM (active); in the experiment on PC49 it was 1.41 µM (active); in the experiment with SC27B, 7.94 µM (active); with TAB109, 7.94 µM (active).

For the molecule `C#CCN(C)CCCOc1ccc(Cl)cc1Cl`, the Potency result in the experiment with DFO2036, in the experiment on DIV14, with DIV30, with Dd2, with ECU and in the experiment on FAB9 was “inactive” each time. Besides, the Potency entry in the experiment on GB4, in the experiment with HB3, in the experiment with ICS, with JCK, with N140 and in the experiment on P93_24 was “inactive” throughout. Besides, the Potency result in the experiment with P94_40, with PAD, in the experiment on PC15, in the experiment with PC26, in the experiment with PC49 and in the experiment on SC27B was “inactive” each time. Besides, the Potency entry in the experiment on TAB109 is “inactive”.

As to `CCN(CC)CCCN(c1ccccc1)C1Cc2ccccc2C1`, the Potency in the experiment with DFO2036 was 5.01 µM (active); in the experiment on DIV14, 2.13 µM (active); in the experiment on DIV17 it was 4.26 µM (active); in the experiment with DIV30 it was 8.49 µM (active); in the experiment with Dd2, 3.98 µM (active); in the experiment with ECU, 3.98 µM (active). Also, the Potency with FAB9 is 5.62 µM (active); in the experiment with GB4 it was 6.01 µM (active); with HB3, 11.2 µM (active); in the experiment with ICS, 3.55 µM (active); in the experiment with JCK it was 11.2 µM (active); in the experiment with N140, 5.01 µM (active). Moreover, the Potency is 4.47 µM (active) with P93_24; 5.01 µM (active) in the experiment on P94_40; 4.47 µM (active) with PAD; 4.47 µM (active) in the experiment with PC15; 7.57 µM (active) with PC26; 3.98 µM (active) with PC49. Moreover, the Potency in the experiment with SC27B is 7.94 µM (active); with TAB109, 3.55 µM (active).

As for `CC(C)(Oc1ccc(CCNC(=O)c2ccc(Cl)cc2)cc1)C(=O)O`, the Potency result with DFO2036, in the experiment with DIV14, with DIV17, in the experiment with DIV30, in the experiment on Dd2 and with ECU was “inactive” throughout. Moreover, the Potency entry in the experiment on FAB9, in the experiment on GB4, with HB3, in the experiment on ICS, in the experiment with JCK and in the experiment on N140 was “inactive” throughout. Further, the Potency entry in the experiment on P93_24, in the experiment with P94_40, in the experiment with PAD, in the experiment on PC15, in the experiment on PC49 and in the experiment with SC27B was “inactive” throughout. Also, the Potency entry with TAB109 was “inactive”.

As for `O=C1NCN(c2ccccc2)C12CCN(CCCC(c1ccc(F)cc1)c1ccc(F)cc1)CC2`, the Potency in the experiment on DFO2036 was 7.08 µM (active); with DIV14, 7.57 µM (active); in the experiment on DIV17, 6.75 µM (active); with Dd2 it was 5.01 µM (active); with ECU, 5.62 µM (active); in the experiment on GB4 it was 6.75 µM (active). Further, the Potency with HB3 was 7.08 µM (active); with ICS, 3.98 µM (active); with N140 it was 5.62 µM (active); in the experiment with P93_24, 4.47 µM (active); with P94_40, 5.62 µM (active); in the experiment on PAD it was 5.01 µM (active). Further, the Potency with PC15 is 11.2 µM (active); in the experiment with SC27B, 8.91 µM (active); in the experiment on TAB109, 6.31 µM (active). The Potency result in the experiment on FAB9 is “inactive”.

As for `CCCCOCCOCCOCc1cc2c(cc1CCC)OCO2`, the Potency entry with DFO2036, in the experiment with DIV14, in the experiment with DIV17, in the experiment with DIV30, in the experiment with Dd2 and in the experiment with ECU was “inactive” each time. The Potency entry in the experiment on FAB9, in the experiment with GB4, in the experiment with HB3, with ICS, in the experiment with JCK and with N140 was “inactive” throughout. Besides, the Potency entry with P93_24, in the experiment on P94_40, in the experiment on PAD, with PC15, in the experiment on PC26 and in the experiment on PC49 was “inactive” each time. For the same molecule, the Potency entry in the experiment on SC27B and in the experiment on TAB109 was “inactive” each time.

For `CC1=NS(=O)(=O)c2cc(Cl)ccc2N1`, the Potency entry with DFO2036, with DIV14, in the experiment with DIV17, with DIV30, in the experiment on ECU and in the experiment on FAB9 was “inactive” each time. The Potency entry with GB4, in the experiment on ICS, in the experiment on N140, with PAD, with PC26 and with SC27B was “inactive” in each case.

In the case of `CCN(Cc1ccncc1)C(=O)C(CO)c1ccccc1` (stereo unspecified), the Potency result with DFO2036, in the experiment on DIV14, with DIV17, in the experiment with DIV30, with Dd2 and in the experiment with ECU was “inactive” throughout. Besides, the Potency entry with FAB9, in the experiment on GB4, in the experiment on HB3, with ICS, with JCK and in the experiment with N140 was “inactive” each time. Also, the Potency result in the experiment on P93_24, in the experiment on P94_40, in the experiment on PAD, with PC15, with PC26 and in the experiment on PC49 was “inactive” in each case. For the same molecule, the Potency result with SC27B and in the experiment on TAB109 was “inactive” in each case.

On to `CCOC(=O)C1=C(C)NC(C)=C(C(=O)OC)C1c1cccc(Cl)c1Cl` (stereo unspecified), for which the Potency result with DFO2036, in the experiment on DIV14, in the experiment on DIV17, with DIV30, in the experiment with Dd2 and in the experiment with ECU was “inactive” in each case. In addition, the Potency result in the experiment with FAB9, in the experiment on GB4, in the experiment on HB3, in the experiment with JCK, in the experiment with N140 and with P93_24 was “inactive” each time. Also, the Potency result with P94_40, with PAD, in the experiment with PC15, in the experiment with PC49 and in the experiment with TAB109 was “inactive” throughout.

In the case of `Cc1cc(C)c(/C=C2\C(=O)Nc3ccccc32)[nH]1`, the Potency result in the experiment with DFO2036, in the experiment on DIV14, in the experiment with DIV17, in the experiment with DIV30, in the experiment on Dd2 and with ECU was “inactive” throughout. Further, the Potency result with FAB9, with GB4, in the experiment with HB3, with JCK, in the experiment on N140 and with P93_24 was “inactive” throughout. Moreover, the Potency entry with P94_40, with PAD, in the experiment with PC15, in the experiment on PC26, in the experiment on PC49 and in the experiment with SC27B was “inactive” throughout. Further, the Potency entry with TAB109 was “inactive”.
